AmpC detergent – inhibitors of E. coli AmpC beta-lactamase with detergent. Potency, µM (titrated, usually from 114 µM), most hits filed as inhibitors. P00811. AmpC hydrolysis of nitrocefin, absorbance 480 nm, 0.01% Triton. actives 0.041% (n = 370,000); further: nearly all actives have a fitted effect of over 25% in size
Target sequence (P00811 whole entry, looked up): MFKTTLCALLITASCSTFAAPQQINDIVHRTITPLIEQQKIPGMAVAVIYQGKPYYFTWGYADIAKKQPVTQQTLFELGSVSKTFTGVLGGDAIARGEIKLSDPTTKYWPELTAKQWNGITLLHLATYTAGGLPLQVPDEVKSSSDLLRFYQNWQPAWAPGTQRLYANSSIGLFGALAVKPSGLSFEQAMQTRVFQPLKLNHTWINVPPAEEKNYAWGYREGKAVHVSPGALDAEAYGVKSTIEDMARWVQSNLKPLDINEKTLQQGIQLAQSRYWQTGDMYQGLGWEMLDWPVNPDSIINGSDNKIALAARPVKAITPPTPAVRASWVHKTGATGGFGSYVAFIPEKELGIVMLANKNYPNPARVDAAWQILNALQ
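AmpC (5.3 nM in the dispensed reagent) in 20 mM phosphate pH 7.0 with 0.01% (detergent screen) or 0.0001% Triton X-100 was preincubated with compounds for 15 min at room temperature. Nitrocefin was then added from an 800 uM solution, and hydrolysis was followed at 480 nm.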
AmpC no deterg – AmpC beta-lactamase inhibition without detergent. P00811. AmpC nitrocefin hydrolysis, absorbance 480 nm, 0.0001% Triton. Potency, µM (top dose mostly 57.1 µM), hits mostly inhibitors. actives 0.52% (n = 330,000); further: nearly all actives have a fitted effect of over 20% in size
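20 mM phosphate pH 7.0 + 0.01% (detergent screen) or 0.0001% Triton X-100; 5.3 nM AmpC reagent; cpd preinc 15 min RT; nitrocefin (800 uM stock) to start; A480 q20 s × 4 min; Activity was normalised to no-enzyme and no-compound control wells.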
Sm TGR block – blocks Schistosoma mansoni thioredoxin glutathione reductase. Q962Y6. purified TGR, DTNB reduction, TNB absorbance 405 nm. Potency, µM (series often up to 114 µM), actives largely listed as inhibitors. actives 3% (n = 360,000). AID 485364; further: nearly all actives have a fitted effect of over 60% in size
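Kinetic colorimetric format: TGR-catalysed, NADPH-driven DTNB reduction monitored via TNB absorbance. Enzyme dispensed at 20 nM; compound exposure 15 min at room temperature before reaction start.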
A number is an active result; – = inactive; ? = inconclusive; · = no result shown. Shown are actives, neighbours in structure and some others; about 3.3% of the full set was active somewhere. The call rests on the fitted dose curve; in most records, active means well fitted curve in the direction sought with a large enough effect; inconclusive means small, poorly fitted or top-dose-only effect, or another doubt; inactive means no such curve, though single readings can be large; an effect the other way counts as inactive or inconclusive.

SMILES | AmpC detergent | AmpC no deterg | Sm TGR block
O=C(CN(c1ccccc1)S(=O)(=O)c1ccccc1)N/N=C/c1ccco1 | – | – | –
COc1cc(NCCC(=O)c2cccs2)c(OC)cc1Cl | ? | – | 1.3µM
CCOC(=O)C1CCN(C(=O)CSc2n[nH]c(-c3ccc(F)cc3)n2)CC1 | – | · | –
O=C(COC(=O)c1ccncc1)Nc1cc(Cl)c(Cl)cc1Cl | – | – | –
Cc1ccccc1CN1CCN(CC(=O)NCc2ccco2)C1=O | – | – | 40µM
NC(=O)c1ccsc1NC(=O)c1ccc2c(c1)CCCC2 | – | – | –
O=[N+]([O-])c1nn(-c2ccc3c(c2)OCCO3)n(O)c1=NC1CCCCCC1 | – | – | 35µM
Cc1ccccc1Cn1c(COc2ccc(Cl)cc2)nc2ccccc21 | – | · | –
CCc1nc(CN2CCN(c3cc(C(F)(F)F)ccn3)CC2)c(C)[nH]1 | – | – | –
COc1ccc(C2=NN(C(=O)CSc3cn(C)c4ccccc34)C(c3ccc(OC)cc3)C2)cc1 (stereo not given) | ? | 1.6µM | –
CCOC(=O)C1CCCN(S(=O)(=O)c2cc3[nH]c(=O)c(=O)[nH]c3cc2C)C1 (stereo not given) | – | – | –
CCOc1ccc(NC(=O)CCN2CCCCC2)cc1 | – | – | –
COc1cc(NC(=O)c2cc3nc(-c4ccc(C)cc4)cc(C(F)(F)F)n3n2)cc(OC)c1OC | – | · | –
COCCNC(=O)Cn1cc(/C=N/NC(=O)c2ccc(Oc3ccc(O)cc3)cc2)c2ccccc21 | – | – | –
COc1cc(OC)cc(C(=O)NC2CCCCCCC2)c1 | – | – | –
CCCn1cnc2c(c1=O)c1nc3ccccc3nc1n2Cc1ccccc1OC | – | – | –
O=c1[nH]c(CN2CCCC2)nc2sc3c(c12)CCC3 | – | – | –
CCC(=O)N1c2ccccc2CC1C(=O)NCc1cccc(OC)c1OC (stereo not given) | – | · | –
CCC(=O)Nc1nnc(-c2ccc(Cl)s2)o1 | – | – | –
O=C(c1nc2n(n1)C(c1ccc(Cl)cc1)C=C(c1ccccc1)N2)N1CCOCC1 (stereo not given) | – | – | 10µM
CC(=O)Nc1cccc(NC(=O)CSc2nc3c(=O)n(C)c(=O)n(C)c3n2C)c1 | – | – | –
CC(=O)c1ccc(Cc2ccc(C(C)=O)cc2)cc1 | – | – | –
CC(=O)c1ccc(NC(=O)C2CCN(S(=O)(=O)c3cccc4cccnc34)CC2)cc1 | ? | – | –
O=C1COc2ccc(C(=O)COC(=O)/C=C/c3ccco3)cc2N1 | ? | – | 13µM
CN(C)c1ccc(C(c2nnnn2C(C)(C)C)N2CCN(C(=O)c3ccco3)CC2)cc1 (stereo not given) | ? | – | 16µM
SMILES | AmpC detergent | AmpC no deterg | Sm TGR block
CCCNC1=C(C)C(=O)C2=C(C1=O)C(COC(N)=O)[C@]1(OC)C3NC3CN21 (stereo not given in full) | – | – | 35.5µM
CS(=O)(=O)N1N=C(c2ccco2)CC1c1ccccc1Cl (stereo not given) | – | – | 40µM
Cc1nn(-c2ccccc2)c(Cl)c1/C=N/NC(=O)c1ccnn1C | – | – | –
Cc1cccc(NC(=O)CCn2cnc3ccccc3c2=O)c1 | – | · | –
COc1cc(/C=C2\C(=O)NC(=O)N(c3ccccc3)C2=O)c([N+](=O)[O-])cc1OC | – | – | 1.6µM
CCOC(=O)N1CCN(C(=O)CS(=O)Cc2nc(-c3ccc(OC)c(OC)c3)oc2C)CC1 (stereo not given) | – | – | 44.7µM
CCN(CC)c1ccc(/C=N/N2CCN(Cc3cccc4ccccc34)CC2)c(O)c1 | ? | – | –
COc1ccccc1NC(=S)NC(=O)/C=C/c1ccco1 | – | – | 17.8µM
Cn1c(=O)c2c(-c3ccccc3)n3c4ccccc4nc(-c4ccccc4)c3c2n(C)c1=O | – | · | –
COc1ccc(C2C=C(c3ccc(Cl)cc3)Nc3nc(NC(C)=O)nn32)cc1 (stereo not given) | – | – | ?
CC(C)(Oc1ccc(Cl)cc1)C(=O)NCc1ccco1 | – | – | 7.1µM
CCN1C(=O)C2(C(C#N)=C(N)Oc3n[nH]c(-c4ccccc4)c32)c2ccccc21 (stereo not given) | – | – | –
Cc1ccc(-n2nc3c(=O)n(CCCC(=O)NC4CCC(C)CC4)nc(C)c3c2C)cc1 (stereo not given) | – | – | –
O=C1COc2ccc(C(=O)COC(=O)c3nc(Cl)ccc3Cl)cc2N1 | – | – | 14µM
CCOC(=O)c1c(C)[nH]c(C)c1S(=O)(=O)N1CCN(c2cccc(C(F)(F)F)c2)CC1 | – | · | –
O=C(Nc1cc(Sc2ccccn2)cc([N+](=O)[O-])c1)c1cccc(Cl)c1 | – | – | –
CC1CCCCC1Nc1nc2ccc(Cl)cc2n2cnnc12 (stereo not given) | ? | – | –
O=c1[nH]c2cccc(F)c2n2cccc12 | – | – | –
COC(=O)c1nn(-c2ccc(OC)cc2)c(=O)c2c(N)sc(C)c12 | ? | – | –
Cc1c(C(=O)OCC[N+]2(C)CCCCC2)oc2ccccc12 | – | – | –
CCCN1CCN(CC2=C(C(=O)OCC)C(c3cccc(OC)c3OC)NC(=O)N2)CC1 (stereo not given) | – | · | 89.1µM
O=C(O)CCCCCNC(=O)/C(=C\c1ccco1)NC(=O)c1ccco1 | – | – | 100µM
O=C(/C=C/c1ccccc1)Nc1ccc(CN2CCOCC2)cc1 | – | – | –
COc1ccc(-c2noc(CCC(=O)O)n2)cc1 | ? | – | –
Cc1c(Cl)cccc1N=c1c([N+](=O)[O-])nn(-c2ccccc2)n1O | – | – | –
SMILES | AmpC detergent | AmpC no deterg | Sm TGR block
COCCn1c(SCC(=O)c2ccc(F)cc2)nc2cc(C(=O)NC3CCCC3)ccc2c1=O | – | · | –
COc1ccc(C(O)(CCN2CCCCC2)C2CCCCC2)cc1 (stereo not given) | ? | – | 1.41µM
Cc1cc(C)nc(S/C=C/C(=O)c2ccccc2F)n1 | – | – | 0.56µM
Cc1nn(CC(=O)N2CCC(C)CC2)c(=O)c2cc3occc3n12 | – | · | –
CCC(=O)N1CCc2cc(Br)cc(S(=O)(=O)N3CCCC(C(=O)Nc4cccc(Cl)c4C)C3)c21 (stereo not given) | – | · | –
CCSc1nc(-c2ccccc2F)nc2c1Cc1c(CO)cnc(C)c1O2 | – | · | 44.7µM
COc1ccccc1CC1S/C(=N/N=C/c2ccco2)NC1=O (stereo not given) | – | – | –
CCOC(=O)[C@H]1[C@H]2COc3ccccc3[C@@H]2N2C(=O)CN(Cc3ccc(C)cc3)C(=O)[C@@]12C | · | – | ·
CCOC(=O)N1CCN(Cc2nc3cc(NC(=O)c4ccco4)ccc3n2CC)CC1 | – | – | –
Cc1ccc(NC(=O)Nc2cc(S(=O)(=O)N(C)C)ccc2C)cc1 | – | 25µM | –
O=C(/C=C/c1ccco1)Nc1ccc(CN2CCOCC2)cc1 | – | – | 20µM
CN(Cc1ccc(Cl)s1)C(=O)CCl | ? | – | 2.8µM
